About 83,000 compounds went through this panel and 20% of them were active in at least one assay; those are over-represented in the sample as a whole.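 Negative percent growth values reflect cell death: -40 means 40% of the cells present at the start died, and -100 means all died.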 A number with no mark means an inactive call. Calls of active or inactive are those of the source. The calls were made as follows: active = growth percent below 10; inactive = the rest.
Experiments:
Test in all cases: NCI-60 one-dose screen, 48 h (100 = growth as untreated, 0 = no growth, -100 = all killed)
NCI-H23 lung = conditions: 10 µM unless noted
NCI-H226 lung = conditions: 10 µM unless noted
NCI-H322M lung = conditions: 10 µM unless noted
HOP-62 NSCLC = conditions: 10 µM unless noted
NCI-H460 lung = conditions: 10 µM unless noted
HOP-92 NSCLC = conditions: 10 µM unless noted
NCI-H522 lung = conditions: 10 µM unless noted
A549/ATCC NSCLC = conditions: 10 µM unless noted
786-0 renal = conditions: 10 µM unless noted
COLO 205 colon = conditions: 10 µM unless noted
DU-145 prostate = conditions: 10 µM unless noted
MALME-3M melanoma = conditions: 10 µM unless noted
MDA-MB-231 breast = conditions: 10 µM unless noted
RXF 393 renal = conditions: 10 µM unless noted
SF-268 CNS = conditions: 10 µM unless noted
SF-295 CNS = conditions: 10 µM unless noted
SF-539 CNS = conditions: 10 µM unless noted
M14 melanoma = conditions: 10 µM unless noted
K-562 leukemia = conditions: 10 µM unless noted
UACC-257 melanoma = conditions: 10 µM

SMILES | growth (NCI-H23 lung) | growth (NCI-H226 lung) | growth (NCI-H322M lung) | growth (HOP-62 NSCLC) | growth (NCI-H460 lung) | growth (HOP-92 NSCLC) | growth (NCI-H522 lung) | growth (A549/ATCC NSCLC) | growth (786-0 renal) | growth (COLO 205 colon) | growth (DU-145 prostate) | growth (MALME-3M melanoma) | growth (MDA-MB-231 breast) | growth (RXF 393 renal) | growth (SF-268 CNS) | growth (SF-295 CNS) | growth (SF-539 CNS) | growth (M14 melanoma) | growth (K-562 leukemia) | growth (UACC-257 melanoma)
COc1cnc2c(c1)C(=O)c1c-2n(CCCn2ccnc2)c(=O)c2cc(OC)c(OC)cc12 | -1.32% (active) | 29.7% | -8.33% (active) | -47.5% (active) | -47.9% (active) | -12.2% (active) | -80.5% (active) | -14.9% (active) | -14.9% (active) | -85.2% (active) | -2.47% (active) | -51.4% (active) | -0.696% (active) | -10.5% (active) | 29.2% | -20.5% (active) | -35.2% (active) | -86.5% (active) | – | –
IP(CCCCCCCCCCSc1n(Cc2ccc3ccccc3c2)c(-c2ccccc2)c(-c2ccccc2)[n+]1Cc1ccc2ccccc2c1)(c1ccccc1)(c1ccccc1)c1ccccc1 | -66.2% (active) | -55.2% (active) | -68.4% (active) | -59.1% (active) | -63.4% (active) | -77.8% (active) | -61.8% (active) | – | -56.2% (active) | -55.2% (active) | -69.6% (active) | -70.5% (active) | -63.7% (active) | -35.6% (active) | -54.6% (active) | -77.6% (active) | -66.7% (active) | -61.2% (active) | -46.4% (active) | -55.8% (active)
CCCC(=O)NC(c1cccnc1)c1ccc2c(C)ccnc2c1O (centres undefined) | 37.8% | 17.2% | 27.2% | 23.4% | 6.08% (active) | 47.2% | 0.954% (active) | – | 26% | 9.55% (active) | 30.1% | 21.2% | 32.9% | 20.4% | 21.9% | 17.8% | 14.6% | 9.45% (active) | 21.4% | 5.9% (active)
NS(=O)(=O)c1ccc(Nc2nc(N/N=C/c3ccc([N+](=O)[O-])cc3)nc(Nc3ccccc3)n2)cc1 | 12.2% | 59.6% | 39.5% | 9.49% (active) | 1.55% (active) | 49.1% | 48.3% | – | 10.4% | 23.1% | 43.6% | 36.9% | 45.8% | -5.96% (active) | 26.9% | 57.1% | -36.3% (active) | 13.3% | 20.3% | 82.5%
CCN1CCN(c2cc(C(=O)Nc3nc4ccc(Oc5ccnc(C(=O)NC)c5)cc4s3)cc(C(F)(F)F)c2)CC1 | 89.6% | 90.8% | 95% | 104% | 46.4% | 91.1% | 78.7% | – | 70% | 59.9% | 85.8% | 75.7% | 86.2% | -15.6% (active) | 92.7% | 83% | 92.9% | 67.7% | 55.3% | 94.2%
O=C(COc1cccc2cccnc12)Nc1ccc(C(=O)/C=C/c2ccc(Cl)cc2)cc1 | 89.2% | 94.6% | 99.1% | 108% | 102% | 108% | 85.2% | – | 99% | 108% | 88.7% | 108% | 93.4% | 92.5% | 93.7% | 91.6% | 93.5% | 99.5% | 47.4% | 99.8%
COc1cc2c3c(n(CCCNC4CCC4)c(=O)c2cc1OC)-c1cc2c(cc1C3=O)OCO2 | -68% (active) | 70.6% | -37.7% (active) | -72.2% (active) | -50.4% (active) | 87.9% | -44.9% (active) | -50.6% (active) | -85.2% (active) | -79.9% (active) | -73.5% (active) | -46.2% (active) | -65.1% (active) | -74% (active) | 45.6% | 20.4% | -83.5% (active) | -78% (active) | – | –
O=C1c2cc(Br)ccc2-n2c1nc1cc(Br)ccc1c2=O | 58.6% | 78.3% | 88.7% | 82.3% | 85.4% | 134% | 68.9% | – | 88.5% | 85.7% | 74.1% | 44.1% | 75.5% | 97.6% | 78% | 87% | 92.4% | 72.2% | 73.9% | 43.1%
CCOC(=O)c1c(Nc2ccccc2)nn2c(-c3ccc(Br)cc3)ccnc12 | 64.9% | 63.3% | 79.1% | 47.4% | 33.9% | 28.2% | 80.9% | – | 54.3% | 80.1% | 77.8% | 75% | 70.4% | -12.3% (active) | 68.7% | 77.2% | 63.8% | 88.6% | 78.9% | 103%
O=S(=O)(Nc1ccc(-c2nc(-c3cccc(O)c3)c(-c3ccnc(Br)c3)[nH]2)cc1)c1ccccc1 | 16.2% | 40.1% | 41.7% | 33.1% | 19.7% | 13.7% | 25.5% | – | 17.7% | 43.3% | 54.6% | 39.8% | 23% | -16.3% (active) | 37.1% | 10.4% | 44.4% | 26.1% | 2.08% (active) | 44.5%
COc1ccc([C@H]2[C@H](O)C(=O)N2c2cc(OC)c(OC)c(OC)c2)cc1O | 31.2% | 19.6% | 51.4% | 18.9% | 2.08% (active) | -8.12% (active) | -38% (active) | 19.8% | 17.4% | -73% (active) | 17.4% | 59.7% | 28.3% | 21.3% | 50.1% | 2.84% (active) | -16.3% (active) | 7.13% (active) | – | –
COc1ccc(-c2nnc(SCc3ccc(O)c4ncccc34)n2-c2ccccc2)cc1 | 17.6% | 30.1% | 19.8% | 19.9% | 2.93% (active) | -4.84% (active) | 15.5% | – | 25.5% | 68.6% | 24.8% | 10.6% | 30.9% | 7.27% (active) | 18.1% | -1.96% (active) | 4.55% (active) | -13.5% (active) | 13.3% | 13.6%
COc1ccc([C@@H]2[C@@H](O)C(=O)N2c2cc(OC)c(OC)c(OC)c2)cc1Cl | 28% | 33.3% | 44.8% | 24.5% | 2.22% (active) | -2.92% (active) | -8.73% (active) | 22.2% | 18.9% | -81.1% (active) | 15.2% | 64.3% | 26% | 26% | 44% | 9.68% (active) | -12.4% (active) | 13.4% | – | –
C#C[C@]1(O)CC[C@H]2[C@@H]3CC=C4c5sc(Nc6cccc(Cl)n6)nc5CC[C@]4(C)[C@H]3CC[C@@]21C | 16.1% | 19.8% | 44.5% | -8.39% (active) | -2.3% (active) | -5.56% (active) | -17.7% (active) | – | -54.8% (active) | 34.5% | 24.5% | -20.2% (active) | 9.05% (active) | -57.4% (active) | -16.5% (active) | -70.2% (active) | -60.2% (active) | -22.8% (active) | 3.91% (active) | -64.3% (active)
Cc1cc2nc(C(Cl)Cl)nc(-c3ccco3)n2n1 | 76.8% | 95.6% | 23.3% | 47.9% | 0.56% (active) | 79.5% | 93.9% | – | 96.2% | 25.8% | -12.5% (active) | 108% | 64.2% | 12.5% | 81.2% | 20.3% | 66.1% | – | 89.7% | 92.9%
CCN(CC)Cc1c(-c2cccc(OC(F)(F)F)c2)[nH]c2ccc(N3CCCC3)cc2c1=O | 92.9% | 96.1% | 87.3% | 103% | 97.5% | 86.2% | 87.5% | – | 98.6% | 103% | 99.7% | 86% | 87% | 74.1% | 89.1% | 102% | 95% | 96.9% | 87.8% | 91.3%

— PubChem BioAssay (NCI)
